The list is not random: actives were taken first. Their share in the collection is about 4.7%.
ALR H2O2 inh: blocks human ALR sulfhydryl oxidase activity; 290,000 tested, 3.8% active; P55789; purified ALR, DTT oxidation, H2O2 HRP-luminol luminescence; inhibition, % (no concentration beside the values);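 active = mean replicate inhibition above about 79%, with every replicate also reaching it, limit read from the data; inconclusive = only one of the two criteria met; inactive = mean below limit and not every replicate reaching it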
Target sequence (P55789 whole entry, looked up): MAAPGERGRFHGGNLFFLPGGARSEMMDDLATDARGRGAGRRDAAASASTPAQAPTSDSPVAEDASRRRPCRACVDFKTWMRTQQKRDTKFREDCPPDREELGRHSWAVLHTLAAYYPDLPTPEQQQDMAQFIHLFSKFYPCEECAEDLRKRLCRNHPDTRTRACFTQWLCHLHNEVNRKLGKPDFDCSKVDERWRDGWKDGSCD
Efflux pump mplx: blocks antifungal efflux pumps in multiplex yeast assay; S. cerevisiae Candida pump triplex, Nile Red efflux; inhibition, % at 10 µM; 330,000 tested, 0.44% active;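 active = plate passing quality check with inhibition over a set limit, or well fluorescence over plate mean plus 4 SD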;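 also: Nile Red retained in pooled yeast measured as flow cytometry median fluorescence; 0% = buffer negative control and 100% = Enniatin B positive control; higher means more Nile Red kept so more efflux inhibition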
PABP FP inh: blocks human PABP binding to poly(A) RNA. P11940. fluorescence polarization. inhibition, % at 35 µM. 290,000 tested, 1% active;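 also: calls also rest on retests at 20 µM and on dose response follow-up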
PABP1 MLLE inh: inhibitors of microRNA-mediated deadenylation, human PABP1 MLLE binding; P11940; GST-MLLE / FITC-PAM2 fluorescence polarization; inhibition, % at 20 µM; 360,000 tested, 0.36% active; AID 588489; in the data active = inhibition above about 35%, passing the limit was not always enough;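 also: plate controls were DMSO wells with GST-MLLE for no effect and wells lacking GST-MLLE protein for full effect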
eIF4H inh: inhibitors of RNA binding by human eIF4H. eIF4H fluorescence polarization binding assay. AID 2012. Q15056. 290,000 tested, 0.94% active. inhibition, % at 35 µM;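 also: calls also rest on retests at 20 µM and on dose response follow-up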
UBC9 SUMO inh: inhibitors of human SUMOylation (UBC9) | inhibition, % at 35 µM | AID 2006 | P63279 | HTRF SUMOylation assay, SAE1/SAE2 + UBC9, in vitro | 290,000 tested, 0.36% active; in the data active = inhibition above about 50%, passing the limit was not always enough; inconclusive = no clear call, values can overlap the other calls
Target sequence (P63279 whole entry, looked up): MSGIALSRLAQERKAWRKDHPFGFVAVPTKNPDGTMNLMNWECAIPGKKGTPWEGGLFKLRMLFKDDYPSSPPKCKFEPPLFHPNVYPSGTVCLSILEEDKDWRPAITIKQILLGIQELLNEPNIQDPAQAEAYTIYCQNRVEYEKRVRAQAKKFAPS
* marks the source's active call; other numbers are inactive results; ? = inconclusive; / = not tested or not shown. Unless noted, no rule for the calls is given here.

SMILES | ALR H2O2 inh | Efflux pump mplx | PABP FP inh | PABP1 MLLE inh | eIF4H inh | UBC9 SUMO inh
COC(=O)/C=C/S(=O)(=O)c1ccc(NC(C)=O)cc1 | 98* | 0 | 6 | 31 | 5 | 29
CCOC(=O)C1=C(C(F)(F)F)Nc2ncnn2C1c1ccc(OC)cc1OC (configuration not stated) | 0 | 0 | -8 | 8 | -9 | 6
CCOC(=O)N1CCN(C(=O)CCCn2c(=S)[nH]c3ccsc3c2=O)CC1 | 95* | 0 | 7 | -15 | -5 | -4
COc1ccc2c3c(cccc13)N(C)N=C2C | 75 | 0 | ? | 95* | 100* | 49
Cc1cc(C(=O)NCc2ccco2)c2ccccc2n1 | -26 | 0 | -7 | 6 | -4 | 10
N#Cc1ccccc1S(=O)(=O)N1CCN(CC(O)COc2ccccc2F)CC1 (configuration not stated) | -9 | 0 | 13 | -9 | 4 | 2
O=c1cc(-c2cc3ccccc3o2)c2cc(O)ccc2o1 | 1 | 0 | 60* | 0 | 80* | 18
Cc1nc2ccc(N)cc2s1 | 99* | 0 | 7 | 11 | -6 | -5
O=C1S/C(=C/c2ccc(N3CCOCC3)o2)C(=O)N1Cc1ccc(F)cc1 | 18 | 0 | 18 | -66 | 8 | 20
COc1ccc(NC(=S)Nc2ccc3snnc3c2)cc1 | 97* | 0 | -16 | 27 | -2 | 23
CN(C)S(=O)(=O)c1cccc(-c2cn3ccccc3n2)c1 | 99* | 0 | 12 | 10 | 2 | -4
c1ccc(N2CCN(c3ccccc3)C2c2cccs2)cc1 | 99* | 0 | 13 | 12 | -3 | -18
C/C(=N\NC(=O)c1ccc(NS(=O)(=O)c2cccs2)cc1)c1ccccc1 | 51 | 0 | 8 | -10 | 5 | 14
COc1cccc(/C=N/NC(=O)c2cccc(N3CCCC3=O)c2)c1 | -3 | 0 | -3 | 4 | -7 | -5
COC(=O)c1c(NC(=O)c2ccco2)sc2c1CCC2 | 0 | 0 | -6 | 23 | -15 | 16
Cc1ccc(S(=O)(=O)/N=C(\Sc2ccccc2)c2ccccc2)cc1 | 98* | 0 | 8 | 36 | -6 | -14
CNC(=S)NCCc1ccc(OC)cc1 | -9 | 0 | 92* | -70 | 2 | 23
CCCCOc1ccc(N2C(=O)C(C)CNC2=S)cc1 (configuration not stated) | / | / | / | 52* | / | /
NC(=O)C1CCN(CC(=O)Nc2ccccc2Sc2ccccc2)CC1 | -1 | 0 | 3 | -9 | -13 | 19
O=c1c(O[C@@H]2O[C@H](CO)[C@H](O)[C@H](O)[C@H]2O)c(-c2ccc(O)c(O)c2)oc2cc(O)cc(O)c12 | / | / | 4 | / | -4 | 2
COc1ccc(NC(=O)CSc2nc(O)cc(=O)[nH]2)c(OC)c1 | 99* | 0 | 8 | 16 | -9 | 16
COc1ccc(C(C)(O)c2nc(-c3cccc(C(C)C)c3)cs2)cc1 (configuration not stated) | / | / | / | 3 | / | /
C[C@@H]1CCCCO[C@H](CN(C)C(=O)Nc2ccc(F)cc2)[C@@H](C)CN([C@H](C)CO)C(=O)c2cc(N(C)C)ccc2O1 | / | / | / | -10 | / | /
Cc1occc1C(=O)N1CCCC(Nc2ccc(F)cc2)C1 (configuration not stated) | 98* | 0 | 8 | -9 | -1 | -1
CC1CC(C)CN(S(=O)(=O)c2ccc(C(=O)N(C)Cc3ccccc3)cc2)C1 (configuration not stated) | -8 | 0 | / | 3 | / | /
SMILES | ALR H2O2 inh | Efflux pump mplx | PABP FP inh | PABP1 MLLE inh | eIF4H inh | UBC9 SUMO inh
Cc1ccc(C(=O)NCC(=O)OC(C)C(=O)Nc2ccc(N3CCOCC3)cc2)s1 (configuration not stated) | 93* | 0 | -7 | 0 | -5 | 9
CN(CC(=O)Nc1ccc(Cl)c(C(F)(F)F)c1)C(=O)c1ccccc1SCC(=O)N1CCCC1 | / | / | / | 9 | / | /
Cc1ccc(C(C)C)c(OCc2ccc(C(=O)N/N=C/c3ccc(O)c(O)c3)cc2)c1 | 97* | 0 | -15 | -5 | -1 | -17
CCc1ccc(CN(C(=O)c2ccco2)C2CCS(=O)(=O)C2)cc1 (configuration not stated) | 0 | 0 | -10 | 6 | -9 | -6
Fc1c(F)c(F)c(N=Cc2ccc3ncccc3c2)c(F)c1F | -4 | 0 | 88* | 3 | 0.6* | -3
CCOC(=O)c1c(N2C(=O)CC(Sc3ccccc3C(=O)O)C2=O)sc2c1CCCC2 (configuration not stated) | 22 | 0 | 2 | 49* | -13 | 11
COc1ccc(N=C2C(=O)N3CCCc4cccc2c43)cc1 | 99* | 0 | -2 | 4 | 7 | -17
O=C(CSc1nc(=O)n(CCCN2CCOCC2)c2c1CCC2)Nc1ccc(F)cc1 | 98* | 0 | / | -1 | / | /
CCC(=O)N1CCN=C1SCc1ccccc1 | -8 | 0 | 1 | -6 | -4 | 8
Cc1cc(C)c[n+](-c2[nH]c(=O)sc2/C=N/N=C(\[O-])c2cccnc2)c1 | -7 | 0 | 24 | 36* | 8 | -1
CN(C)c1ccc(/C=N/NS(=O)(=O)c2ccc(Br)cc2)cc1 | 90* | 0 | -2 | -53 | -4 | -1
COc1ccc(C2C(C(C)=O)=C(C)N=c3s/c(=C\c4cc(C)n(C)c4C)c(=O)n32)c(OC)c1 (configuration not stated) | 5 | 2.5* | ? | 49 | ? | -5
COC(=O)Sc1nnc(-c2ccc(Br)cc2)o1 | 98* | 0 | -8 | / | -8 | -8
C=CCOc1cccc(/C=C\c2nc(O)c([N+](=O)[O-])c(=O)[nH]2)c1 | 74 | 0 | 20 | -6 | -18 | 36
O=C(Cc1ccc2c(c1)OCCO2)N1CCN(S(=O)(=O)c2cccc(C(F)(F)F)c2)CC1 | 90* | 0 | 2 | -13 | 3 | 8
COc1nccnc1NS(=O)(=O)c1ccc(NC(=S)NC(=O)/C=C/c2ccc(F)cc2)cc1 | 14 | 0 | -4 | 24 | -7 | -12
CCc1ccc(-c2cc(C)no2)cc1S(=O)(=O)N1CCCN(Cc2ccc(F)cc2)C1 | -3 | 0 | 9 | -7 | 0 | -4
Cn1cc(C=O)c2cc(F)ccc21 | -7 | 0 | 11 | 14 | -4 | 13
Oc1cc(O)c2c(c1)O[C@H](c1ccc(O)c(O)c1)[C@@H](O)C2 | 95* | 0 | 18 | 7 | 5 | -22
COc1cc(/C=C2/SC(=S)N(CCC(=O)Nc3ccccc3)C2=O)cc(OC)c1OC | 3 | 0 | / | -35 | / | /
C=CCOc1ccc(/C=C2/C(=N)N3N=C(CC(=O)N4CCCC4)SC3=NC2=O)cc1OC | 99* | 0 | 14 | -13 | 8 | 6
COc1cc(N=Cc2c(CO)cnc(C)c2O)cc(OC)c1OC | 99* | 0 | -5 | 13 | -4 | 7
C[C@]12c3[nH]c4cc(-c5ccco5)ccc4c3CCN1C(=O)[C@@H](CC(=O)NCc1ccco1)C[C@@H]2C(=O)N1CCCCC1 | / | 0 | / | -20 | / | /
CCOc1ccc(N(C(=O)C2CCCO2)C2C=CS(=O)(=O)C2)cc1 (configuration not stated) | / | 0 | -12 | 2 | -3 | -6
COc1cccc(-c2nc(=S)c3c(n2CCCO)CCCC3)c1 | -1 | 0 | -6 | 41* | 12 | 14

Screening results from PubChem BioAssay.
